The nature of assay [1]: Nuclear factor erythroid 2-related factor 2/antioxidant responsive element (Nrf2/ARE) small molecule agonists: qHTS cell viability counter screen in human keratinocytes (AID 1919968; active = well fitted curve in the direction sought with a large enough effect in the repeat runs; an effect the other way counts as inactive or inconclusive; note: nearly all actives have a fitted effect of over 55% in size; note: potency is the fitted concentration of half-maximal effect). The method in brief: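 CellTiter-Fluor fluorescence, read 1 h after reagent, gave viability in the same wells as the ARE-luciferase assay. KeratinoSens cells (1,500/well) had 23 h compound exposure at 37 C/5% CO2 following 5 h plating.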

The nature of assay [2]: Nuclear factor erythroid 2-related factor 2/antioxidant responsive element (Nrf2/ARE) small molecule agonists: luciferase reporter gene qHTS assay in human keratinocytes (AID 1919969; note: nearly all actives have a fitted effect of over 35% in size; note: potency is the fitted concentration of half-maximal effect). (In a reporter assay the amount or activity of a reporter protein is the signal.)
Assay [3] has as its target Gonadotropin-releasing hormone receptor (Homo sapiens) (UniProt P30968). In words: Human gonadotropin-releasing hormone receptor (GnRHR) small molecule agonists, calcium flux assay in GnRHR-HEK293 cells (AID 1920063). Note: nearly all actives have a fitted effect of over 35% in size. In a few lines: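 Agonist mode: compounds at 15 concentrations, in triplicate, went onto calcium dye-loaded GnRHR-HEK293 cells. Intracellular calcium was then followed as 480/540 nm fluorescence at 1 s intervals over 3 min.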
On the technique in general: Calcium assays in cells follow changes in intracellular calcium, usually with a dye or a luminescent sensor.

Assay [4] addresses KiSS-1 receptor (Homo sapiens) (UniProt Q969F8). In words: Human kisspeptin (KISS1R) small molecule agonists, calcium flux assay in KISS1R-HEK293 cells (AID 1920064; active = well fitted curve in the direction sought with a large enough effect in the repeat runs; an effect the other way counts as inactive or inconclusive). The method in brief:
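Agonist mode: intracellular calcium rise tracked at 1 s intervals over 3 min (480/540 nm) immediately after compound addition to dye-loaded KISS1R-HEK293 stable cells. Each compound tested at 15 concentrations in triplicate.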

Assay [5] is described as follows: G protein-coupled receptor (GPCR) small molecule agonists, calcium flux assay: HEK293 wild type cell line counter screen (AID 1920065). In a few lines: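 Calcium flux counter screen: compound added in agonist mode at 15 concentrations in triplicate to dye-loaded parental HEK293 cells. Fluorescence (480/540) read kinetically for 3 min; ATP served as positive control.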

The nature of assay [6]: p53 small molecule agonists, cell-based qHTS assay with rat liver microsomes: qHTS cell viability counter screen (AID 1963580). Note: nearly all actives have a fitted effect of over 45% in size. The method in brief: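 Cytotoxicity counter screen: intracellular ATP measured by CellTiter-Glo luminescence in the same wells as the beta-lactamase reporter read, on HCT-116 p53RE-bla cells exposed 16 h at 37 C to compounds with rat liver microsomes and NADPH, each 0.5 mg/mL final.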
(qHTS replaces the single test concentration by a dilution series.)

Assay [7] can be described thus: p53 small molecule agonists, cell-based qHTS assay: qHTS cell viability counter screen (AID 1963581). Note: nearly all actives have a fitted effect of over 45% in size. The method in brief: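 Counter screen read by CellTiter-Glo luminescence (ATP content, 30 min at room temperature), run in the same wells as the beta-lactamase reporter read. HCT-116 p53RE-bla cells saw compounds for 16 h at 37 C.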
Assay [8] deals with 5-hydroxytryptamine receptor 2A (Homo sapiens) (UniProt P28223). In words: 5-hydroxytryptamine receptor 2A (HTR2A) small molecule agonists, cell-based qHTS assay (AID 1963587). Note: nearly all actives have a fitted effect of over 30% in size. The method in brief: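 CHO cells stably expressing human HTR2A, plated 18 h, loaded with calcium dye 1 h at 37 C. Agonist mode: compounds added and intracellular calcium fluorescence recorded kinetically for 2 min at 1 sec intervals.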

In assay [9] the target is Muscarinic acetylcholine receptor M1 (Homo sapiens) (UniProt P11229). In words: Cholinergic receptor muscarinic 1 (CHRM1) small molecule antagonists, cell-based qHTS assay (AID 1963588). Note: nearly all actives have a fitted effect of over 40% in size. In a few lines: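 Compounds were tested at 15 concentrations in three independent runs. Dye-loaded CHRM1-CHO cells were exposed 5 min at room temperature before stimulation by acetylcholine added at 50nM. Intracellular calcium was read kinetically on FDSS for 3 min.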

Assay [10] has the same target. In words: Cholinergic receptor muscarinic 1 (CHRM1) small molecule agonists, cell-based qHTS assay (AID 1963589). Note: nearly all actives have a fitted effect of over 35% in size. The method in brief:
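Agonist-mode calcium-flux screen: compounds at 15 concentrations, three independent runs, were pin-transferred onto dye-loaded human CHRM1-CHO cells. Fluorescence was then recorded kinetically every second over minutes.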

A short description of assay [11]: cAMP Responsive Elements (CRE) small molecule agonists, cell-based qHTS assay (AID 1963590). The method in brief: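 Agonist mode: compound added to CRE-bla HEK 293T cells (2,000/well, 18 h after plating) for 3 h at 37 C/5% CO2. Reporter activity detected via FRET beta-lactamase substrate, 2 h room-temperature loading.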
Assay [12] in a line: cAMP Responsive Elements (CRE) small molecule antagonists, cell-based qHTS assay (AID 1963591; active = well fitted inhibition curve with a large enough effect in the signal ratio in the repeat runs, not every such curve was filed as active; the % refers to the signal ratio). In a few lines: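 Antagonist mode: compounds are added alongside the adenylyl cyclase activator NKH477 (0.25 uM final) to CRE-bla HEK293T cells for 3 h. LiveBLAzer FRET substrate, 2 h at room temperature, reports bla expression.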
Assay [13] has as its target Beta-2 adrenergic receptor (Homo sapiens) (UniProt P07550). Nature of the assay: Adrenergic beta2 receptor (ADRB2) small molecule antagonists, cell-based qHTS assay (AID 1963592). Note: series mostly up to about 92 µM; nearly all actives have a fitted effect of over 50% in size. The method in brief:
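Assay format: CHO-ADRB2 cells, 18-20hr seeding at 37C/5% CO2, then compound plus 1nM isoproterenol agonist mix for 0.5hr RT. Homogeneous time-resolved fluorescence cAMP detection after 1hr, expressed as 665/615 nm ratio.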

Assay [14] shares this target. In words: Adrenergic beta2 receptor (ADRB2) small molecule agonists, cell-based qHTS assay (AID 1963593).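 For activation: CHO cells stably overexpressing human ADRB2.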 Note: potency is the fitted concentration of half-maximal effect. In a few lines:
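CHO cells stably over-expressing ADRB2 were plated overnight at 37C, then dosed with compounds plus a stimulation mix containing 100uM IBMX and 25uM Ro-20-1724 for 0.5hr at room temperature. cAMP was measured by HTRF competition, 1hr.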

For assay [15], the target named is D(2) dopamine receptor (Homo sapiens) (UniProt P14416). Nature of the assay: Dopamine D2 receptor (DRD2) small molecule agonists, cell-based qHTS assay (AID 1963594). Note: nearly all actives have a fitted effect of over 35% in size. Note: potency is the fitted concentration of half-maximal effect. The method in brief:
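HEK293 cells stably expressing human DRD2, pre-treated with PDE inhibitor Ro20-1724 (0.1 mM final) and compound 10 min at room temperature, then stimulated with NKH477 (200nM […]) for 30 min. cAMP read by HTRF (665/620 nm).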

Assay [16] shares this target. Nature of the assay: Dopamine D2 receptor (DRD2) small molecule antagonists, cell-based qHTS assay (AID 1963595; active = well fitted inhibition curve with a large enough effect in the signal ratio in the repeat runs, with a control signal flat; the % refers to the signal ratio; note: potency is the fitted concentration of half-maximal effect). In a few lines:
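Readout: HTRF cAMP, cAMP-d2 competing with cellular cAMP for anti-cAMP cryptate, read after 1 h. Cells: DRD2-HEK293. Conditions: 0.1 mM Ro20-1724, 12 nM quinpirole, 200 nM NKH477, 30 min RT.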

Assay [17] can be described thus: p53 small molecule agonists, cell-based qHTS assay with human liver microsomes: qHTS cell viability counter screen (AID 1963579). Note: nearly all actives have a fitted effect of over 45% in size. Note: potency is the fitted concentration of half-maximal effect. The method in brief:
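HLM-supplemented (0.5 mg/mL final) and NADPH-supplemented (0.5 mg/mL final) p53RE-bla cultures, 4,000 cells per well, were dosed with compounds in DMSO for 16 h at 37 C; luminescent ATP detection (CellTiter-Glo, 30 min, room temperature) quantified surviving cells.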

Assay [18] can be described thus: p53 small molecule agonists, cell-based qHTS assay (AID 1963582; active = well fitted activation curve with a large enough effect in the signal ratio in the repeat runs, not every such curve was filed as active; the % refers to the signal ratio). The method in brief:
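Read-out is beta-lactamase FRET fluorescence after 2 h at room temperature with LiveBLAzer B/G substrate. p53 response element-bla cells were treated 16 h at 37 C with compounds in DMSO, added 5 h after seeding.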

The target in assay [19] is 5-hydroxytryptamine receptor 2A (Homo sapiens) (UniProt P28223). Nature of the assay: 5-hydroxytryptamine receptor 2A (HTR2A) small molecule antagonists, cell-based qHTS assay (AID 1963586). Note: nearly all actives have a fitted effect of over 45% in size. The method in brief:
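CHO cells stably expressing human HTR2A were plated for 18 h at 37 C, then loaded with calcium dye for 1 h. Compounds were preincubated 5 min at room temperature before DOI (4 nM solution) was added. Kinetic fluorescence was read for 3 min.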

Assay [20] in a line: p53 small molecule agonists, cell-based qHTS assay with human liver microsomes (AID 1963577).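 Note: p53 response element beta-lactamase reporter cells with liver microsomes plus NADPH.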 In a few lines:
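Reporter activation was measured by LiveBLAzer fluorescence intensity in p53RE-bla cells, which had been exposed to compounds for 16 h at 37 C alongside 0.5 mg/mL human liver microsomes and 0.5 mg/mL NADPH (final concentrations).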

Several values for one entry are separate records, joined by “and”; a condition that tells them apart may be missing. Identical values can stand only once. Records with an inconclusive call do not appear. Where a structure was tested more than once in an assay, its records may differ in their call. Activity calls are given as the source filed them. Unless noted, calls come from the whole dose curve.

Sequence of Beta-2 adrenergic receptor (Homo sapiens) (P07550 whole entry, looked up): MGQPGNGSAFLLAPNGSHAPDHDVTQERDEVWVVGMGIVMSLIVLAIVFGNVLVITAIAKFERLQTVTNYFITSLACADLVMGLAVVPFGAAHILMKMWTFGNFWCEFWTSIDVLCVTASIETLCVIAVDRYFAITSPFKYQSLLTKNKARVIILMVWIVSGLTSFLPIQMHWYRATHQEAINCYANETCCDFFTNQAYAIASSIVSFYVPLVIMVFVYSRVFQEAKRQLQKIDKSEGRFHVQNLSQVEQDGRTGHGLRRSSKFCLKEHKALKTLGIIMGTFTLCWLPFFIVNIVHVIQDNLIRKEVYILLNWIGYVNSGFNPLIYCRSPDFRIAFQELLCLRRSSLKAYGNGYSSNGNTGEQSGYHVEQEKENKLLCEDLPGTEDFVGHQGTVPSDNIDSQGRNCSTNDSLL
Sequence of 5-hydroxytryptamine receptor 2A (Homo sapiens) (P28223 whole entry, looked up): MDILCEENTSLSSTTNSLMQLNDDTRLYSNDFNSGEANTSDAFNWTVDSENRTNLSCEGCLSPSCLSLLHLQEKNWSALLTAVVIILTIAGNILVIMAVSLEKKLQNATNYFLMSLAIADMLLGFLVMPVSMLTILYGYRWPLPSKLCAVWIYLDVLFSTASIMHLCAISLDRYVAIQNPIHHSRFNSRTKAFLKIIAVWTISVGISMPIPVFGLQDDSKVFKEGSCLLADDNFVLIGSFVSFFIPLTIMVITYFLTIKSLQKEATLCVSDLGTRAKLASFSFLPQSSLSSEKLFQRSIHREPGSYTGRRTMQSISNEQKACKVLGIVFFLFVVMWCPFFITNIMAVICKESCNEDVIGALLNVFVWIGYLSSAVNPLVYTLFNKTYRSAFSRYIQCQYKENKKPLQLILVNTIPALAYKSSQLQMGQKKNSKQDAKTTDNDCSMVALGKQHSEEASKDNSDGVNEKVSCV
Sequence of Gonadotropin-releasing hormone receptor (Homo sapiens) (P30968 whole entry, looked up): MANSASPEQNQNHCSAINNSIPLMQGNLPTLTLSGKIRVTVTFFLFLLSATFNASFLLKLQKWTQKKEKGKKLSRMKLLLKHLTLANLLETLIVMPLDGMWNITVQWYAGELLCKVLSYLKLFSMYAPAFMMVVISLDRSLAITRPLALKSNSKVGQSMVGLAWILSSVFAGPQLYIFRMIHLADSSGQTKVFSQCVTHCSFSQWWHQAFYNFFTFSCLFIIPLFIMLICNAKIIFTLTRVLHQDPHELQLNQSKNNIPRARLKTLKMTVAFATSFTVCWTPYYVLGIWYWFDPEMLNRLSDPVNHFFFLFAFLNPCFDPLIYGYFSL
Sequence of D(2) dopamine receptor (Homo sapiens) (P14416 whole entry, looked up): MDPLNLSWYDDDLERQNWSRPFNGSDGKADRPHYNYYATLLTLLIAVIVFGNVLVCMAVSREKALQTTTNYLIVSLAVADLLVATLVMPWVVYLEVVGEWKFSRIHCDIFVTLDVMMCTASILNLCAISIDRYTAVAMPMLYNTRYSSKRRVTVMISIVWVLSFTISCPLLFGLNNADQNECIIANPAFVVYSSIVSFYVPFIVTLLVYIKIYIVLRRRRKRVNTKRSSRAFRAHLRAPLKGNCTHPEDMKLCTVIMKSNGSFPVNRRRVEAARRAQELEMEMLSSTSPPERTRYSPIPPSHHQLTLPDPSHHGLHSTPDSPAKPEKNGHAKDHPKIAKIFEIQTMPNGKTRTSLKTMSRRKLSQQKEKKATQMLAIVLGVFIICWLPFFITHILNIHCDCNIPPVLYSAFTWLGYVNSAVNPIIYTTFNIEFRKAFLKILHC
Sequence of Muscarinic acetylcholine receptor M1 (Homo sapiens) (P11229 whole entry, looked up): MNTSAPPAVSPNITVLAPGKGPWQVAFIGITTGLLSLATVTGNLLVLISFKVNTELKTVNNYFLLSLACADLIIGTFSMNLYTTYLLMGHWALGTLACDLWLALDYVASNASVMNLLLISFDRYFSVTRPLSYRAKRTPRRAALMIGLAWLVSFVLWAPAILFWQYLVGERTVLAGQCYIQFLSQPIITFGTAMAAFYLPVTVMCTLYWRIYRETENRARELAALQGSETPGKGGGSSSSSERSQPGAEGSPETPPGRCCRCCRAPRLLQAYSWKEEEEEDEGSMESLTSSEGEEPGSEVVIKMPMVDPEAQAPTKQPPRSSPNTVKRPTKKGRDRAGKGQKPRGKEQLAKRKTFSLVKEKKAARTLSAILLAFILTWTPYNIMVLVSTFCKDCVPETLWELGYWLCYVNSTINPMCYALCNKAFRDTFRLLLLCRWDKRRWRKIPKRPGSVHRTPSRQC
Sequence of KiSS-1 receptor (Homo sapiens) (Q969F8 whole entry, looked up): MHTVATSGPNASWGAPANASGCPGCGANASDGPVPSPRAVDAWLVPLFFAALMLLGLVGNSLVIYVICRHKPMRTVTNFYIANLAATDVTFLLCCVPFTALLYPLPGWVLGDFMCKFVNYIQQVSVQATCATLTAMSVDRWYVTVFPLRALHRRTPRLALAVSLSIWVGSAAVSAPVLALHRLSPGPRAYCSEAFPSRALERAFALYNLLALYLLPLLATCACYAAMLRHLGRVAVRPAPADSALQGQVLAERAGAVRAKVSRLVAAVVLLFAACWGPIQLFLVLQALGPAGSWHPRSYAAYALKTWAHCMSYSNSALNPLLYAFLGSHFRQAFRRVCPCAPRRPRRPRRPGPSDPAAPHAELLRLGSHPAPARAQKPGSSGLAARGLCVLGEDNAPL

Turning to `CCCCCCCCSCCO`, the Potency entry in [1], in assay [2], in assay [3], in assay [4], in [5] and in assay [6] was “inactive” each time. The Potency entry in assay [7], in [8], in assay [9], in assay [10], in assay [11] and in assay [12] was “inactive” in each case. Further, the Potency result in assay [13], in assay [14], in assay [15] and in assay [16] was “inactive” in each case.
For the compound `OCc1ccccc1`, the Potency entry in assay [1], in assay [3], in assay [4], in assay [5], in [17] and in assay [6] was “inactive” throughout. For the same compound, the Potency result in assay [11], in assay [12], in assay [13], in assay [14], in assay [15] and in assay [16] was “inactive” in each case. Besides, the Potency result in assay [2] is “inactive and 9.69 µM (active)”.
`OC[C@H]1O[C@@H]2O[C@H]3[C@H](O)[C@@H](O)[C@@H](O[C@H]4[C@H](O)[C@@H](O)[C@@H](O[C@H]5[C@H](O)[C@@H](O)[C@@H](O[C@H]6[C@H](O)[C@@H](O)[C@@H](O[C@H]7[C@H](O)[C@@H](O)[C@@H](O[C@H]8[C@H](O)[C@@H](O)[C@@H](O[C@H]1[C@H](O)[C@H]2O)O[C@@H]8CO)O[C@@H]7CO)O[C@@H]6CO)O[C@@H]5CO)O[C@@H]4CO)O[C@@H]3CO`: the Potency result in [1], in [2], in [3], in assay [4], in assay [5] and in [6] was “inactive” each time. For the same compound, the Potency result in assay [7], in assay [11], in [12], in assay [13], in assay [15] and in assay [16] was “inactive” in each case.
Turning to `CN/C(=C\[N+](=O)[O-])NCCSCc1ccc(CN(C)C)o1`, the Potency result in assay [1], in [2], in [3], in [4], in assay [5] and in assay [7] was “inactive” in each case. Besides, the Potency entry in assay [18], in [11], in [12], in assay [13], in assay [14] and in assay [16] was “inactive” each time. The Potency entry in assay [15] was “inactive and 17.4 µM (active)”.
As to `COc1ccc(N)c(C)c1`, the Potency result in [1], in assay [2], in assay [3], in [4], in [5] and in [17] was “inactive” in each case. Besides, the Potency result in assay [8], in assay [9], in assay [10], in assay [11], in assay [13] and in assay [14] was “inactive” each time. Also, the Potency entry in [15] and in assay [16] was “inactive” throughout.
For the compound `C=CC(=O)OCC(CO)(COC(=O)C=C)COC(=O)C=C`, the Potency was 4.87 µM (active) and 12.2 µM (active) in assay [1]; 4.87 µM (active) and 6.11 µM (active) in assay [2]; 45.9 µM (active) and 9.13 µM (active) in [17]; 6.88 µM (active) and 19.3 µM (active) in assay [14]; 54.6 µM (active) and 21.7 µM (active) in assay [16]. In addition, the Potency result in [3], in [4], in assay [5], in assay [19], in assay [8] and in assay [9] was “inactive” throughout. In addition, the Potency result in assay [10], in [13] and in assay [15] was “inactive” in each case.
For `O=Cc1ccc(C(=O)O)cc1`, the Potency entry in [1], in [2], in [3], in [4], in assay [20] and in [17] was “inactive” throughout. Further, the Potency entry in [6], in assay [18], in assay [19], in assay [8], in [9] and in assay [10] was “inactive” each time. Moreover, the Potency result in [11], in assay [12], in assay [13], in assay [14], in assay [15] and in [16] was “inactive” each time.
On to `COC(=O)N[C@H](C(=O)N[C@@H](Cc1ccccc1)[C@@H](O)CN(Cc1ccc(-c2ccccn2)cc1)NC(=O)[C@@H](NC(=O)OC)C(C)(C)C)C(C)(C)C`, for which the Potency result in assay [1], in [2], in assay [3], in [4], in assay [20] and in assay [17] was “inactive” each time. The Potency result in [6], in assay [7], in [18], in assay [8], in assay [9] and in [10] was “inactive” each time. For the same compound, the Potency result in [12], in assay [13], in [14], in assay [15] and in assay [16] was “inactive” throughout.

Source of the values: PubChem BioAssay (Tox21).
